Data: PubChem BioAssay AID1745845 (National Center for Advancing Translational Sciences (NCATS), 2022)
Several values for one entry are separate records, joined by “and”; a condition that tells them apart may be missing. Equal entries are not always repeated. Hit rate of the full screen: of about 360,000 compounds, about 2,600 (0.72%) were called active. Roughly 5% stayed inconclusive and do not appear here. Calls come from the whole dose curve; as a rule, active = well fitted inhibition curve with a large enough effect; inconclusive = small, poorly fitted or top-dose-only effect; inactive = no such curve, though single readings can be large or run the other way. Many of the other results were omitted from the sample, so actives are more common in it than they were.

test: Primary qHTS for Inhibitors of ATXN expression; conditions: HEK-293 ATXN2-luciferase reporter, luminescence, 24 h; series mostly up to 57 µM; activity change, negative = inhibition: at the top concentration; note: nearly all actives have a fitted effect of over 55% in size
Text: University of Utah School of Medicine, Salt Lake City, Utah
Spinocerebellar ataxia type 2 (SCA2) is a multisystem neurodegenerative disease caused by a dominantly acting mutation leading to expansion of a polyQ domain in the ataxin-2 protein (ATXN2). SCA2 patients develop progressive ataxia and later lose function in other neuronal systems. Prominent parkinsonian signs develop in some patients. Like many neurodegenerative disorders, no symptomatic or disease-modifying treatments are known.
The primary objective of the proposed research is to identify compounds inhibiting ATXN2 expression and to test them for efficacy in SCA2 mouse models. We have developed a cell-based assay paired with an in vivo mouse model using identical luciferase expression constructs. This approach takes advantage of an ATXN2-luciferase transgene, with the luciferase gene flanked by the upstream and downstream portions of the ATXN2 gene. Here we describe a 5-7 dose quantitative high thoroughput screen (qHTS) for compounds lowering ATXN2 expression. We screened the NIH Molecular Libraries Small Molecule Repository (MLSMR) and NCGC's mechanistically annotated (MIPE) and drug repurposing (NPC) collections of compounds for lowering expression of an ATXN2-luciferase reporter in HEK-293 cells. The assay is a multiplexed cell viability assay to ensure target reduction in the absence of cytotoxicity. Secondary qHTS assays included a CMV-luciferase reporter expressed in HEK-293 cells as well as a biochemical assay using recombinant luciferase to detect inhibitors of the reporter enzyme. Compounds that inhibit ATXN2 expression but is not cytotoxic were selected for confirmatory and secondary screens.
PROTOCOL TABLE (as described by Inglese J, Shamu CE and Guy RK. 2007)
SEQUENCE No. (e.g., 1, 2, 3, etc.); […] (e.g., Cells, Incubation, Reagent, etc.); VALUE; DESCRIPTION.
1; Cells; 4 uL; white, solid bottom, 1536-well Greiner assay plate.
2; Incubation; 2 hr; 37 degree C in 5% humidified CO2.
3; Compounds; 23 nL; Kalypsis pintool (Wako USA) equipped with a 1536-well pin head.
4; Incubation; 24 hr; 37 degree C in 5% humidified CO2.
5; Reagent; 1 uL; Gly-Phe-7-Amino-4-trifluoromethylcoumarin.
6; Incubation; 30 min; 37 degree C in 5% humidified CO2.
7; Detection; Fluorescence; ViewLux plate reader (PerkinElmer).
8; Reagent; 3 uL; SteadyGlo luciferase solution (Promega).
9; Incubation; 5 min; room temperature.
10; Detection; Luminescence; ViewLux plate reader (PerkinElmer).
NOTES (numbers refer to Sequence numbers above)
1. S2 cells expressing ATXN2-luciferase reporter were suspended in phenol-red free DMEM and dispensed in assay plates using a Multidrop Combi dispenser (Thermo Fisher Scientific).
2. Assay plates were incubated. Evaporation was prevented by covering assay plates with metal lids containing holes to allow gas diffusion.
3. Compounds were added in a dose response manner with the final concentrations of 57, 11.4, 2.28, 0.46, 0.091, 0.018, 0.0037 uM. Vehicle-only plates, with DMSO being pin-transferred to columns 5-48, were inserted uniformly at the beginning and the end of each library to monitor and record any shifts in assay performance.
5. 125 uM Gly-Phe-7-Amino-4-trifluoromethylcoumarin (MP Biomedicals) working concentration was used at a final concentration of 25 uM.
7. To assess cell viability; the assay plates were read using the ViewLux high-throughput CCD imager (PerkinElmer), wherein single end-point fluorescence measurement was acquired (excitation 405/10; emission 540/25 nm).
8. Detection reagent SteadyGlo Luciferase (Promega) was added to the assay plate.
10. Luminescence is then measured on the ViewLux imager equipped with a clear emission filter using a 2 sec exposure. All screening operations were performed on a fully integrated robotic system (Kalypsys) containing one RX-130 and two RX-90 anthropomorphic robotic arms (Staubli).
[…]
% is set by controls: 0 for no effect and ±100 for the full control effect; potency is the fitted concentration of half-maximal effect.

Potency, active:
c1c2c(cc3sc(N4CCCCC4)nc13)OCCO2 7.94 µM
Cc1ccc(C(=O)Nc2cccc(C(F)(F)F)c2)cc1Nc1nc(-c2cccnc2)nc2c1cnn2C 24.3 µM
Fc1ccc2[nH]c3c(N4CCN(Cc5ccc6c(c5)OCO6)CC4)ncnc3c2c1 14.1 µM
COc1ccc(C(=O)Nc2nc(-c3ccc(S(=O)(=O)N4CCOCC4)cc3)cs2)cc1 25.1 µM
CC1=CC(C)(C)Nc2ccc(OC(=O)CN3C(=O)C4CCCCC4C3=O)cc21 (centres undefined) 31.6 µM
CCC1CCCCN1CCCNC(=O)c1cc2c(Cl)nc3ccccc3c2s1 (centres undefined) 22.4 µM and 31.6 µM
CCOC(=O)C1=C(c2ccc(OC)cc2)C(=O)c2ccccc2C1=O 5.01 µM
CCc1c2c(nc3ccc(O)cc13)-c1cc3c(c(=O)n1C2)COC(=O)[C@]3(O)CC 0.0061 µM
COc1cccc2sc(N(CCCN(C)C)C(=O)C(c3ccccc3)c3ccccc3)nc12 22.4 µM
CCCCS(=O)(=O)c1oc(-c2cccs2)nc1S(=O)(=O)c1ccccc1 3.16 µM

Activity change, negative = inhibition, inactive:
CCc1ccc(C=C2SC(=S)NC2=O)cc1 46.5%
Cc1ccc2nc(CNC(=O)c3ccccc3)[nH]c2c1 71.8%
CC(Nc1ccc(-c2nc(-c3ccco3)no2)cc1[N+](=O)[O-])c1ccccc1 (centres undefined) 30.4%
CCCCCn1c(=O)[nH]c2cc(C(=O)NCCN(C)CCCC)ccc2c1=O -7.68%
COc1ccc(OC)c(NC(=O)/C=C/c2ccc(C)o2)c1 4.77%
O=C1CC(c2ccc(F)cc2F)c2cc3c(cc2N1)OCO3 (centres undefined) -15.4%
CCOc1ccc(Nc2oc(/C=C/c3ccc(F)cc3)nc2C#N)cc1 -1.28%
C[C@]12CCC3=C4CCC(=O)C=C4CC[C@@H]3[C@H]1CC[C@@]2(O)CC#N 15.3%
COc1ccc(CNC(=O)CSc2nc3ccccc3nc2Cc2ccccc2)cc1 6.56%
CCC(=O)N1CCc2cc(S(=O)(=O)NC(CC(C)C)C(=O)NCCc3cccc(C)c3)ccc21 (centres undefined) -19.1%
CC1(C(=O)NCc2cccc3ccccc23)CCN1Cc1ccc(-c2ccccc2)o1 (centres undefined) -26.5%
O=C(NCCC1=CCCCC1)c1ccc2c(c1)N(Cc1ccccc1F)C(=O)c1ccccc1S2(=O)=O -14.3%
COc1cccc(CNCc2c(C(=O)O)n(Cc3ccc(C)cc3)c3cc(C)ccc23)c1OC 5.45%
COc1ccc(OC)c(-c2nc(C(N)=O)c3c(n2)n(-c2ccc4c(c2)OCO4)c(=O)n3C)c1 4.99%
CC(Oc1ccc(Br)cc1)C(=O)NC1CCCCCC1 (centres undefined) -17.4%
COc1ccc(OC)c(CNC(=O)Cn2nc(C)c3c(C)n(-c4ccccc4)nc3c2=O)c1 -14.1%
CC(C)Oc1ccc(CN2CCC(n3nccc3NC(=O)c3cccnc3)CC2)cc1 -14.9%
O=C(CNC(=O)c1cccnc1)N/N=C/c1cc(Br)c(O)c(Br)c1 5.36%
COc1cc(/C=N/NC(=O)c2cc(-c3ccccc3C)nc3ccccc23)cc(OC)c1O 1.95%
CCCCN1CCC(CNC(=O)c2c3n(c4ccccc24)CCCO3)CC1 53%
CNC(=O)c1ccsc1NC(=O)c1ccc(S(=O)(=O)N2CCOCC2)cc1 8.05%
COc1cc(OC)c(NC(=O)c2cnc(N3CCCC3)nc2C)cc1Cl 1.88%
O=C(NC(c1ccc(Cl)cc1)c1cnccn1)C1CCN(Cc2ccc(Cl)cc2)CC1 (centres undefined) -9.15%
CCC(C)N(C(=O)CSc1nnnn1-c1ccccc1OC)C1CCS(=O)(=O)C1 (centres undefined) 1.29%
Cc1cc(O)ccc1-c1cc(C(=O)NCc2cc(C(F)(F)F)cc(C(F)(F)F)c2)[nH]n1 -9.72%
CCCCCc1c(-c2ccc(OC)c(OC)c2)ncn1CCc1ccccc1OC -19.7%
Cc1ccc(SCC(=O)Nc2ccc3oc(-c4ccccc4C)nc3c2)cc1 4.47%
Cc1cccc(N2CCN(C(=O)c3ccc4c(c3)CCN4S(=O)(=O)c3ccccc3)CC2)c1C -26.9%
Cc1cccc(-n2c(=O)c3c(c4cc(C)ccc4n3C)n(CC(=O)Nc3ccccc3Cl)c2=O)c1 15.8%
CCOC(=O)/C(=N\Nc1ccccc1[N+](=O)[O-])c1csc(Nc2ccccc2)n1 -8.65% [at 11.3 µM]
O=C(NC1CCCC1)C1CCN(C(=O)Nc2cccc(Cl)c2)CC1 -2.76%
CCOc1ccc(NS(=O)(=O)c2ccc(N)cc2)nn1 8.26%
COc1ccc(Cc2nc3ccc(C(=O)NCc4ccccc4Cl)cc3o2)cc1 0.129%
O=C1NC(=O)C(=Cc2cccc(C(F)(F)F)c2)S1 21.6%
COc1ccc(Sc2ccc(NC(=O)c3cccc(Cl)c3)cc2C#N)cc1 -0.357%
COc1cccc(NC(=O)c2ccc3nc(CCc4ccccc4)oc3c2)c1 15.2%
Cc1ccc(S(=O)(=O)N2CCC(C(=O)Nc3cc(C)ccc3C)CC2)cc1 -3.58%
NN=C(NN=Cc1ccccc1)c1ccccc1 59.1%
COc1cccc(CN2CCC(C(=O)NC(c3ccc4c(c3)OCO4)c3ccccn3)CC2)c1 (centres undefined) -4.28%
